Assay results from PubChem BioAssay.
The other results are listed elsewhere or left out. Calls of active or inactive are those of the source.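 Rule for the calls, unless noted: active = inhibition above the hit cutoff computed for the primary STAT3 screen (cut at about 44% in these data); inactive = the rest.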

How the values were obtained:
[1] = potentiators of IFN-gamma STAT1 reporter activity – cell-based, HTS, luciferase reporter, confirmation (AID 1262;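 active = activation above a set limit carried over from the earlier primary STAT1 screen, cut at about 140% in these data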;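 note: simple ratio to median IFN-gamma plus DMSO wells so 0% means no light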); conditions: NIH 3T3 STAT1-luciferase reporter, IFN-gamma potentiation, luminescence; at 5.7 µM; hits give high values; 100% = IFN-gamma EC80 alone, no compound
[2] = enhancement of NF-kB transcriptional signalling – cell-based, HEK293T, luciferase luminescence, TNF-alpha, counter-screen for STAT1 activator project (AID 1306;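 active = activation above the mean of solvent-only control wells plus 3 SD, set per campaign, cut at about 130% in these data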;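 note: TNF-alpha given at a submaximal dose yielding about 80% of full reporter signal; values are well signal over median control so 100% means no change and 0% no light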); conditions: HEK293T NF-kB luciferase reporter, TNF-alpha stimulated, at 5.7 µM, hits give high values, 100% = TNF-alpha with vehicle only
[3] = target: Signal transducer and activator of transcription 3 (Homo sapiens) (UniProt P40763); assay: enhancers of IL-6 STAT3 transcription – U3A cells, luciferase, luminescence, counter-screen for STAT1 activator project, confirmation (AID 1316;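 active = activation above the solvent-only control well mean plus 3 SD, set per plate batch, cut at about 110% in these data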;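 note: 0% = no luminescence and 100% = median IL-6 plus DMSO wells; higher means more STAT3 reporter activation so hits are non-selective activators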); conditions: U3A cells STAT3-luciferase reporter, IL-6, luminescence; at 5.7 µM; hits give high values; 100 = IL-6 alone, no compound effect; cells lack STAT1
[4] = system: DAF-12 nuclear receptor (Heterodera glycines), GAL4-LBD fusion; assay: hgDAF-12 GAL4 fusion reporter activation, retest – cell-based, luminescence, HEK293, GAL4-LBD fusion, confirmation (AID 743050;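 active = mean activation over triplicate wells above the hit cutoff derived from the earlier primary screen, cut at about 11% in these data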;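 note: 0% = DMSO low control and 100% = 2 mM sodium butyrate high control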); conditions: HEK293 GAL4-hgDAF12 luciferase reporter, agonist mode; at 6.8 µM; hits give high values; percent of butyrate response
[5] = target: Oxysterols receptor LXR-beta (Homo sapiens) (UniProt P55055); assay: nonspecific reporter activation via LXR – cell-based, luminescence, HEK293, H. glycines campaign, counter-screen for hgDAF-12 agonist project, confirmation (AID 743051;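 active = mean activation of the triplicate above a set limit carried over from the primary screen, none filed active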); conditions: HEK293 Gal4-LXR luciferase reporter, 24 h; at 6.8 µM; hits give high values
Oxysterols receptor LXR-beta (Homo sapiens), sequence (P55055 whole entry, looked up, the tested form may be a part): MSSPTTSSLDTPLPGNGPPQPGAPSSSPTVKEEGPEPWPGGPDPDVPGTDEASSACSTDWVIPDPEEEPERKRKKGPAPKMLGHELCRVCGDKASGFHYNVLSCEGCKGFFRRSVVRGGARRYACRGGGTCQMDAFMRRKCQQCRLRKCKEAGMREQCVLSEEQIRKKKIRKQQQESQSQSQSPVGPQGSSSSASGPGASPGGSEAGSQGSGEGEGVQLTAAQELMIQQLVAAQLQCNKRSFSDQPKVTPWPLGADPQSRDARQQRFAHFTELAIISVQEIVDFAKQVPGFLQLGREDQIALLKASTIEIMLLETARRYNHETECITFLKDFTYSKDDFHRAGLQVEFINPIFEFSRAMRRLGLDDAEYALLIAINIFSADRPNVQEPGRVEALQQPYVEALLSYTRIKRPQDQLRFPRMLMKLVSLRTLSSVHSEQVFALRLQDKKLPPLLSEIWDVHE

[6] = blockers of IL-6 STAT3 signaling – U3A cells, luciferase, luminescence, confirmation (AID 1265); conditions: IL-6 STAT3 luciferase reporter, at 5.7 µM, hits give high values, cell line lacks STAT1;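 note: 0% = IL-6 plus DMSO and 100% = IL-6 plus nifuroxazide control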
[7] = inhibition of TNF-alpha-driven NF-kB transcription – cell-based, HEK293T, luciferase, TNF-alpha stimulus, counter-screen for STAT3 inhibitor project, confirmation (AID 1308;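 active = inhibition above the mean of solvent-only control wells plus 3 SD, cutoff set per campaign, cut at about 13% in these data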;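 note: 0% = TNF-alpha with DMSO and 100% = TNF-alpha with MG high control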); conditions: HEK293T NF-kB luciferase reporter, TNF-alpha induced; at 5.7 µM; hits give high values
[8] = inhibition of STAT1-driven transcription – cell-based, NIH 3T3, luciferase luminescence, IFN-gamma, counter-screen for STAT3 inhibitor project, confirmation (AID 1317;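 active = inhibition above the mean plus 3 SD of solvent-only control wells, limit set per screening run, cut at about 16% in these data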;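 note: 0% = DMSO with IFN-gamma and 100% = nifuroxazide control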); conditions: NIH 3T3 STAT1-luciferase reporter, IFN-gamma induced, at 5.7 µM, hits give high values
[9] = target: Insulin-degrading enzyme (Homo sapiens) (UniProt P14735); assay: cellular IDE Abeta-cleavage inhibition – fluorescence polarization, HEK cells, FAbetaB substrate, confirmation (AID 435028;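 active = mean inhibition across triplicate wells above the cutoff set by the earlier primary insulin-degrading enzyme screen, cut at about 16% in these data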;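 note: 0% = DMSO wells and 100% = 60 µM reference IDE inhibitor Ii1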); conditions: at 5.59 µM, hits give high values
Insulin-degrading enzyme (Homo sapiens), sequence (P14735 whole entry, looked up): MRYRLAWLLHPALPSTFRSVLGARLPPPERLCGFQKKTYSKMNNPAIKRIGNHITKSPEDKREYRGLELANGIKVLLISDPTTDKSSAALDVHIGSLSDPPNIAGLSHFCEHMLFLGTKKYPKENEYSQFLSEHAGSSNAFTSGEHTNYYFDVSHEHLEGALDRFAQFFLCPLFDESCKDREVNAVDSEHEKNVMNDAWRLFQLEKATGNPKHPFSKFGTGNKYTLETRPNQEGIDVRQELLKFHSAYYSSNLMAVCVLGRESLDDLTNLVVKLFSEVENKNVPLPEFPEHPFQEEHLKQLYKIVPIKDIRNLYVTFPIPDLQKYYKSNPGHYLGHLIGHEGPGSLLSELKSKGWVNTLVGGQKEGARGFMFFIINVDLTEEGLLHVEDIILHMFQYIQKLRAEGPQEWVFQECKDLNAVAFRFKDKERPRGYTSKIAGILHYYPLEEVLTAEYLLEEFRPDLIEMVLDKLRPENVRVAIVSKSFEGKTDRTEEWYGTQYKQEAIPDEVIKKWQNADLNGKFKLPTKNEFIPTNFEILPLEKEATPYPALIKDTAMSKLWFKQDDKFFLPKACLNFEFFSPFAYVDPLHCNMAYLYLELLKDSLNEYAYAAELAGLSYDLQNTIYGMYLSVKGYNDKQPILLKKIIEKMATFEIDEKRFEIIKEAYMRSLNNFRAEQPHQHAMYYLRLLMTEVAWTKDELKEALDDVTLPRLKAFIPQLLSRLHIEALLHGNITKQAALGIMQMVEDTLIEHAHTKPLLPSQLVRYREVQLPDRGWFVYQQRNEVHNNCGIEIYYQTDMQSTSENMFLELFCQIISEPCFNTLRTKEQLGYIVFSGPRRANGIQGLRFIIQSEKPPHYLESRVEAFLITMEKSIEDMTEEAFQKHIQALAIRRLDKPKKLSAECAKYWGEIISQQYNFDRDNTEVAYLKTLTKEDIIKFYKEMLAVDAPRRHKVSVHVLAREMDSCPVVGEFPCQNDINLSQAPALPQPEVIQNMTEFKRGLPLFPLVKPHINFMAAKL

[10] = HEK cell viability loss – luminescence, cytotoxicity control for IDE inhibitor project (AID 449730; in the data active = inhibition above about 22%;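 note: 0% = vehicle wells and 100% = reference cytotoxic drug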); conditions: HEK293 cytotoxicity, ATP luminescence; at 5.59 µM; hits give high values
[11] = target: Photoreceptor-specific nuclear receptor (Homo sapiens) (UniProt Q9Y5X4); assay: retest of NR2E3-NCOR disrupting agonists – cell-based, luminescence, CHO-S two-hybrid, confirmation (AID 624378;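 active = average inhibition above a cutoff equal to the mean inhibition of all tested compounds plus one SD, cut at about 70% in these data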;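 note: 0% = DMSO in NR2E3 cells and 100% = DMSO in cells lacking NR2E3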); conditions: CHO-S mammalian two-hybrid NR2E3-NCOR, luciferase luminescence; at 3.98 µM; hits give high values
Photoreceptor-specific nuclear receptor (Homo sapiens), sequence (Q9Y5X4 whole entry, looked up): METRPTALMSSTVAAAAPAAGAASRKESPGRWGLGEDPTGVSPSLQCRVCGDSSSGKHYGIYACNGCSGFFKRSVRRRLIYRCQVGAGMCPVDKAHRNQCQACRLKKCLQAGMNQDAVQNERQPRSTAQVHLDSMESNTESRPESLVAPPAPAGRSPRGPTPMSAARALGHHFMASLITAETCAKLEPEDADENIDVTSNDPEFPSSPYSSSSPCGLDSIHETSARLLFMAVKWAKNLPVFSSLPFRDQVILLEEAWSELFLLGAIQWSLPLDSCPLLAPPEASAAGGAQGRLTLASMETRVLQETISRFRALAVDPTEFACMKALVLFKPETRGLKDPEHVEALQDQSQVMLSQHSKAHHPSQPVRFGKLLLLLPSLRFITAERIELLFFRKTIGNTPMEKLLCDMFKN

[12] = nonselective effects on VP16 transactivation – cell-based, luminescence, CHO-S, high throughput, counter-screen for NR2E3 agonist project, confirmation (AID 624379;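 active = mean inhibition above a cutoff equal to the average over all tested compounds plus one standard deviation, cut at about 70% in these data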;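 note: 0% = DMSO with VP16-transfected cells and 100% = DMSO with cells lacking VP16; higher means less reporter light so more repression of VP16 activity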); conditions: CHO-S GAL4-VP16 luciferase reporter, at 3.98 µM, hits give high values
[13] = VP16-driven transactivation reporter suppression – cell-based, luminescence, HEK293, counter-screen for COUP-TFII antagonist project (AID 687007; in the data active = inhibition above about 13%); conditions: HEK293 Gal4-VP16 luciferase reporter, at 8.5 µM, hits give high values
[14] = target: COUP transcription factor 2 (Homo sapiens) (UniProt P24468); assay: retest of COUP-TFII reporter suppressors – cell-based, luciferase reporter, HEK293, triplicate, confirmation (AID 687008;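 active = mean inhibition over three repeats above a set limit taken from the earlier primary screen, cut at about 38% in these data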;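 note: 100% = cells given the luciferase reporter alone without the COUP-TF2 vector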); conditions: HEK293 NGFI-A luciferase reporter, luminescence; at 8.5 µM; hits give high values
COUP transcription factor 2 (Homo sapiens), sequence (P24468 whole entry, looked up): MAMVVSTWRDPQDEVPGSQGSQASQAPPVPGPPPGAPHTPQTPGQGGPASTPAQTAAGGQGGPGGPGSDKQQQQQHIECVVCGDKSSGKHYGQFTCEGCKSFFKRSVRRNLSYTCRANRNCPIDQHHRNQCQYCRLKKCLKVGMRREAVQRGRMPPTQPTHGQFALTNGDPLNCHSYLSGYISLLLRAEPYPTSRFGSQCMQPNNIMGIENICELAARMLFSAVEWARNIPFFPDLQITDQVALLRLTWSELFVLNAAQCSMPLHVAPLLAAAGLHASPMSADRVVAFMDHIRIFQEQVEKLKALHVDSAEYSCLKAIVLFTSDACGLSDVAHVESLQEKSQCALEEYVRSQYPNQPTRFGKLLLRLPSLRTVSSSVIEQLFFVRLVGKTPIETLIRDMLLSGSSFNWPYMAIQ

[15] = target: Neuropeptide Y receptor type 2 (Homo sapiens) (UniProt P49146); assay: human Y2 receptor positive modulation or activation – cell-based, confirmation (AID 1539; in the data active = activation above about 33%); conditions: cell-based NPY-Y2 potentiator/agonist assay; at 3.6 µM; hits give high values
Neuropeptide Y receptor type 2 (Homo sapiens), sequence (P49146 whole entry, looked up): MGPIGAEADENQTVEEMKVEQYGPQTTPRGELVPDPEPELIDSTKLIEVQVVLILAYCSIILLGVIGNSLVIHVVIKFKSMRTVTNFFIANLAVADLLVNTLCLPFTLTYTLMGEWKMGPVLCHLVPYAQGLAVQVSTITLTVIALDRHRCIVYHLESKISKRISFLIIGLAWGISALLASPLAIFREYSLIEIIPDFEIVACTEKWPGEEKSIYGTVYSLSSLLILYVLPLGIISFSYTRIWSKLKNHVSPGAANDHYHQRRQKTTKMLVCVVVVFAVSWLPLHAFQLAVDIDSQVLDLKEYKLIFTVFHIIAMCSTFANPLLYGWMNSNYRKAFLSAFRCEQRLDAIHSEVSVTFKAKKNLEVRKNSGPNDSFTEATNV

[16] = target: Neuropeptide Y receptor type 1 (Homo sapiens) (UniProt P25929); assay: human Y1 receptor positive modulation or activation – cell-based, fluorescence, counter-screen for NPY-Y2 potentiator project (AID 1651; in the data active = activation above about 45%;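 note: cells stimulated with submaximal NPY then isoproterenol with phosphodiesterase inhibitor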); conditions: Y1 HEK293-CNG cells, membrane potential fluorescence; at 3.6 µM; hits give high values
Neuropeptide Y receptor type 1 (Homo sapiens), sequence (P25929 whole entry, looked up): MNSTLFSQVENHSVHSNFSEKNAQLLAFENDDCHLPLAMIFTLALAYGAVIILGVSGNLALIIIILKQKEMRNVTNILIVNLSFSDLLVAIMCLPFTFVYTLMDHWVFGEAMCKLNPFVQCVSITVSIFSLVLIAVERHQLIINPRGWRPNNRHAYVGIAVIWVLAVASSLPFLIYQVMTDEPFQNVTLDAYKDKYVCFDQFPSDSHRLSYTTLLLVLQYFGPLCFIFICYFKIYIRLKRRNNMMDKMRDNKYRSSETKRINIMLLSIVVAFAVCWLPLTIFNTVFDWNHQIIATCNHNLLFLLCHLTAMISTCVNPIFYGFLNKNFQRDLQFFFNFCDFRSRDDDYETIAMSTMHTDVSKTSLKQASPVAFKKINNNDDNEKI

[17] = target: Neuropeptide Y receptor type 1 (Homo sapiens) (UniProt P25929); assay: human Y1 receptor agonism, CNGC membrane potential – cell-based, fluorescence, selectivity assay for NPY-Y2 potentiator project (AID 1702;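 active = activation above the mean of DMSO-only control wells plus 3 SD, cut at about 18% in these data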;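 note: cells stimulated with 1 µM isoproterenol plus the PDE inhibitor Ro 20-1724; 0% = isoproterenol with DMSO and no NPY and 100% = 40 nM NPY; Y1 agonists lower the membrane potential dye signal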); conditions: HEK293 Y1-CNGC, at 3.6 µM, hits give high values
[18] = blockers of isoproterenol-driven CNG channel signal – cell-based, HEK293-CNG parental, membrane potential fluorescence, counter-screen for NPY-Y2 potentiator project (AID 1703;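 active = inhibition above the control-well mean plus 3 SD of those wells, cut at about 22% in these data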;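 note: 0% = DMSO with isoproterenol and 100% = DMSO without isoproterenol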); conditions: isoproterenol cAMP, at 3.6 µM, hits give high values
[19] = target: Neuropeptide Y receptor type 2 (Homo sapiens) (UniProt P49146); assay: agonism at human Y2 receptor without NPY – cell-based, fluorescence, counter-screen for NPY-Y2 potentiator project (AID 1710;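 active = activation above the mean of solvent-only control wells plus 3 SD, cut at about 10% in these data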;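 note: cells stimulated by isoproterenol with no NPY added so direct agonism is tested; 0% = DMSO with isoproterenol alone and 100% = NPY at EC100 plus isoproterenol; agonism lowers probe fluorescence through less cAMP and CNG channel opening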); conditions: HEK293 Y2/CNGC cells, membrane potential fluorescence, agonist mode; at 3.6 µM; hits give high values
[20] = system: transactivating tegument protein VP16 (Human herpesvirus 1); assay: compounds suppressing VP16-driven luciferase signal – cell-based, luminescence, single concentration, counter-screen for SRC2 inhibitor project (AID 652007; in the data active = inhibition above about 36%); conditions: cell-based VP16 transactivation luciferase reporter, at 8.9 µM, hits give high values
[21] = target: Nuclear receptor coactivator 2 (Homo sapiens) (UniProt Q15596); assay: inhibition of GAL4-SRC2 driven luciferase expression – cell-based, luminescence, HEK293, triplicate, confirmation (AID 652008;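 active = mean inhibition above 46.5%, the solvent-only control mean plus 3 SD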;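 note: 0% = DMSO-treated cells and 100% = Gossypol at 36 µM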); conditions: HEK293 GAL4-SRC2 luciferase reporter, at 8.9 µM, hits give high values
Nuclear receptor coactivator 2 (Homo sapiens), sequence (Q15596 whole entry, looked up, the tested form may be a part): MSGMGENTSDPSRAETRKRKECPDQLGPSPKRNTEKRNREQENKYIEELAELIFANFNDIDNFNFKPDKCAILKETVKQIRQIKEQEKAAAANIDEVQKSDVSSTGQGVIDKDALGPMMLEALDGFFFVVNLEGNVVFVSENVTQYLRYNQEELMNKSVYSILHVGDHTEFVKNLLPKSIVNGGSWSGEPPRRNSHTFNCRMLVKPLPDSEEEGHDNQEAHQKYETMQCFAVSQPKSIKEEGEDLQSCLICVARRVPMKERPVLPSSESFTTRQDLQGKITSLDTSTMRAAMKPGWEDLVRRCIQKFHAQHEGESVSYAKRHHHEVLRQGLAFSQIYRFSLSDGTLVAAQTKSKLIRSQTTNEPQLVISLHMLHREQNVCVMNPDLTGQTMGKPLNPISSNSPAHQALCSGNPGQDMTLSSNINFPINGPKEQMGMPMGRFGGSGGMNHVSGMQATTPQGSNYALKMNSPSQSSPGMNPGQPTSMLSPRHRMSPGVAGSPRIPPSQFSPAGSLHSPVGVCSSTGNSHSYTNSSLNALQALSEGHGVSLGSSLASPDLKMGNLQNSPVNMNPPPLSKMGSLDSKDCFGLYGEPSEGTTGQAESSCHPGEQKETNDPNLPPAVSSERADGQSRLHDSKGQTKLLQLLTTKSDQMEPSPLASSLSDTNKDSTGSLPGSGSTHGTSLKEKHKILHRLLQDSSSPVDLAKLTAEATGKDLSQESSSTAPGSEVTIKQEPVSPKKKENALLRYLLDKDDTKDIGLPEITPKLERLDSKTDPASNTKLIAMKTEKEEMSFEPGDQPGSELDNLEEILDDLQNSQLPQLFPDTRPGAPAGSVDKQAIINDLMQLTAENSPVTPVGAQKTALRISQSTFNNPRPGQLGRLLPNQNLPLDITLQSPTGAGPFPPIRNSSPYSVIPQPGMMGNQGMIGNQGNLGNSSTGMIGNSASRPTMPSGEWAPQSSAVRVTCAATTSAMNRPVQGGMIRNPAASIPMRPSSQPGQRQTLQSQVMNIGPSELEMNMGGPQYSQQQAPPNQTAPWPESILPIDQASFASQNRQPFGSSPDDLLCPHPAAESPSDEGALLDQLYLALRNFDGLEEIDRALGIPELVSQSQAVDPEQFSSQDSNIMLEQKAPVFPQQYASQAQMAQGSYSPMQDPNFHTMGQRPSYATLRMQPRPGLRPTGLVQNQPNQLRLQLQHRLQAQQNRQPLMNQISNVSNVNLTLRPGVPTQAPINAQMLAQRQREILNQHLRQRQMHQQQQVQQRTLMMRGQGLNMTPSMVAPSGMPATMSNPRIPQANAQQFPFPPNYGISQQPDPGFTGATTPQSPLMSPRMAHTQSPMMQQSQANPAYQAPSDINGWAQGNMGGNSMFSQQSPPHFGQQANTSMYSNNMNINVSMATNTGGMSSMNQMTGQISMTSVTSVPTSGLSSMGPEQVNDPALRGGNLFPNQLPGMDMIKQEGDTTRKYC

[22] = suppression of KLF5 promoter-driven luciferase – DLD-1 cells, luminescence, confirmation (AID 1834;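 active = inhibition above a set limit taken from the earlier primary screen, cut at about 63% in these data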;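 note: 0% = DMSO wells and 100% = LY294002 at 200 µM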); conditions: DLD-1 KLF5 promoter firefly luciferase reporter, at 4 µM, hits give high values
[23] = IEC-6 intestinal cell killing – luminescence, triplicate, cytotoxicity control for KLF5 inhibitor project (AID 1905; in the data active = inhibition above about 23%;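 note: cells exposed to compounds for 48 hours before viability read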); conditions: IEC-6 rat intestinal cells, viability luminescence; at 4 µM; hits give high values
[24] = system: Fam108b (Abhd17b) serine hydrolase [Mus musculus]; assay: inhibition of Fam108b (Abhd17b) hydrolase – biochemical, fluorescence polarization, triplicate, counter-screen for RBBP9 inhibitor project, confirmation (AID 1978;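 active = inhibition above a limit from the primary screen, the mean over all compounds plus 3 SD, cut at about 19% in these data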;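 note: 0% = median of active Fam108b wells and 100% = catalytically dead S170A mutant; inhibitors free the probe so polarization falls as inhibition rises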); conditions: recombinant Fam108b, FP-Rh probe fluorescence polarization; at 9.51 µM; hits give high values
[25] = target: Protein phosphatase methylesterase 1 (Homo sapiens) (UniProt Q9Y570); assay: human PME-1 methylesterase inhibition confirmation – biochemical, fluorescence polarization, FP-Rh probe, triplicate (AID 2171;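 active = inhibition above the hit cutoff set in the earlier primary screen, cut at about 27% in these data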;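 note: 0% = enzyme with DMSO and 100% = wells lacking PME-1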); conditions: recombinant PME-1, FP-Rh probe fluorescence polarization; at 5.9 µM; hits give high values
Protein phosphatase methylesterase 1 (Homo sapiens), sequence (Q9Y570 whole entry, looked up): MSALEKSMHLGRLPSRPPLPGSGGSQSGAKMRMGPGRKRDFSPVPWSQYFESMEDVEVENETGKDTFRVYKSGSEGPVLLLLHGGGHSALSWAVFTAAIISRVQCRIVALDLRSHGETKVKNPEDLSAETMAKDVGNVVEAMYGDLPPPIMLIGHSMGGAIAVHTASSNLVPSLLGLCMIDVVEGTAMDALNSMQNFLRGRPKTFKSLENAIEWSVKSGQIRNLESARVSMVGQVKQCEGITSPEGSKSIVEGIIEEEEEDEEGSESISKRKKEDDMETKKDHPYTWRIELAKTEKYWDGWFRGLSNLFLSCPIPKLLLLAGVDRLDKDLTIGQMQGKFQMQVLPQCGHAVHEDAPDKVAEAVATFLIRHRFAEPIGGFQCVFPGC

[26] = reduced OD of V66 E. coli with T4 gene 2 phage – absorbance, RecBCD inhibitor project, confirmation (AID 651982;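 active = mean inhibition over triplicates exceeding the hit threshold derived in the original primary screen, cut at about 11% in these data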); conditions: E. coli V66 + T4 2- phage, growth OD; at 11.9 µM; hits give high values
[27] = bacterial growth inhibition – absorbance, high throughput, counter-screen for RecBCD inhibitor project (AID 651983; in the data active = inhibition above about 20%;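 note: E. coli strain V66 grown with compound alone and no phage infection; 0% = bacteria with DMSO vehicle only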); conditions: E. coli viability, absorbance (OD) growth; at 11.9 µM; hits give high values
[28] = reduced optical density, T4-challenged addAB+ bacteria – absorbance, E. coli V3065, T4 phage, counter-screen for RecBCD inhibitor project, confirmation (AID 651984;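 active = mean inhibition above the solvent-only control wells' mean plus 3 SD, cut at about 22% in these data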;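 note: higher means less bacterial growth from phage killing when AddAB is blocked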); conditions: E. coli expressing H. pylori AddAB + T4 phage, OD growth; at 11.9 µM; hits give high values; gene 2 mutant T4, recBCD-deleted host

CCc1ccc(NC2Nc3cc(C)nn3S2)cc1 (configuration not stated)
active: activation (% of control) [1] 206% | activation (% of control) [2] 141% | activation (% of control) [3] 126% | activation [4] 18.8%
inactive: activation [5] 0.76%

C=CC[n+]1c(-c2ccc(C)cc2)csc1NNC(=O)Nc1ccccc1
active: inhibition [6] 51.1% | inhibition [7] 18.4% | inhibition [8] 16.9%

O=c1c2c(nc3n1CCCCC3)sc1c(O)cccc12
inactive: inhibition [7] -0.37% | inhibition [8] 3.33%
active: inhibition [6] 45.2%

CCCCCc1ccc(-c2ccc(C(=O)O)cc2)nc1
inactive: inhibition [6] 22.4% | inhibition [7] -6.17% | inhibition [8] -71.4%

CC(C)OCCCNc1ncnc2c1[nH]c1ccc(F)cc12
inactive: inhibition [13] -32.6%
active: inhibition [6] 78.6% | inhibition [7] 33.4% | inhibition [8] 31.1% | inhibition [9] 17.2% | inhibition [10] 75.2% | inhibition [11] 96.7% | inhibition [12] 81.3% | inhibition [14] 63.3%

CCCCOc1ccc(-c2nnc(-c3ccco3)o2)cc1
inactive: inhibition [6] 21.3% | inhibition [7] -24.1% | inhibition [8] -66.4%

Cc1ccc(-c2cn3cc([N+](=O)[O-])ccc3n2)cc1
active: inhibition [6] 60.3%
inactive: inhibition [7] -3.2% | inhibition [8] -77%

Cn1c(SCC(=O)N2CCCc3ccccc32)nc2ccccc2c1=O
active: inhibition [6] 49.3% | inhibition [7] 13.7% | inhibition [8] 22.5%

O=C1NC(Nc2nc3ccccc3s2)(C(F)(F)F)C(=O)N1C1CCCCC1 (configuration not stated)
inactive: inhibition [8] -9.63%
active: inhibition [6] 51.1% | inhibition [7] 21.2%

O=C(NCCCn1ccnc1)c1cc(-c2ccccc2)on1
inactive: activation [5] 0.27%
active: activation (% of control) [1] 173% | activation (% of control) [2] 165% | activation (% of control) [3] 132% | activation [4] 57.6%

Cc1nc(-c2ccc(NC(=O)c3cccs3)cc2)cs1
inactive: inhibition [6] 27.5% | inhibition [7] -26.7% | inhibition [8] -111%

CCN(CC)c1ccc(/C=N/Nc2nc(C)cc(=O)[nH]2)cc1
inactive: inhibition [6] 37.2% | inhibition [7] -2% | inhibition [8] -4.6%

Cc1cc(Cl)ccc1OCc1nc(-c2ccncc2)no1
inactive: activation (% of control) [3] 106% | activation [5] 0.57%
active: activation (% of control) [1] 165% | activation (% of control) [2] 138% | activation [4] 15.6%

O=C(Nc1cccnc1)c1noc2c1CCCCC2
inactive: inhibition [6] 16.7% | inhibition [7] -24.9% | inhibition [8] -46.6%

CC(C)C[C@@H](N)c1nnc(SCC(=O)c2ccc(Cl)cc2)o1
inactive: inhibition [6] 36.7% | inhibition [7] 10.9% | inhibition [8] 9.47%

CN(C)S(=O)(=O)c1ccc(NC(=O)COC(=O)c2n[nH]c3ccccc23)cc1
inactive: inhibition [6] 38.2% | inhibition [7] 1.2% | inhibition [8] 8.4% | activation [15] -2.42% | activation [16] -36% | activation [17] -29.4% | inhibition [18] -6.29% | activation [19] 4.88% | inhibition [20] -4.93% | inhibition [21] 16%

O=C(Nc1nc2ccccc2s1)c1ccc2c(c1)OCO2
inactive: inhibition [6] 41.7% | inhibition [7] 10.6% | inhibition [8] -93.8%

OCCn1c(-c2ccccc2)csc1=Nc1ccccc1
inactive: inhibition [6] 14% | inhibition [7] -12% | inhibition [8] -20.1%

CN(C)c1ccnc2sc(C(=O)c3ccccc3)c(N)c12
inactive: activation (% of control) [2] 126% | activation (% of control) [3] 109% | activation [5] 0.47%
active: activation (% of control) [1] 188% | activation [4] 14.2%

c1ccc(-c2noc(-c3cccs3)n2)nc1
inactive: inhibition [6] 27.6% | inhibition [7] -12.9% | inhibition [8] -54.9%

CC(=O)c1sc(N/N=C/c2ccc(C(C)C)cc2)nc1C
active: activation (% of control) [1] 187% | activation (% of control) [2] 133% | activation [4] 11.8%
inactive: activation (% of control) [3] 110% | activation [5] 0.5%

CCSc1nnc(NC(=O)c2ccc(C)cc2)s1
active: activation [4] 17.3%
inactive: inhibition [6] 21.2% | inhibition [7] -24.2% | inhibition [8] -63% | activation [15] -4.89% | activation [16] -0.65% | activation [17] -1.02% | inhibition [18] -0.46% | activation [19] -10.9% | activation [5] 0.93%

O=C(Nc1ccc2oc(-c3ccccc3F)nc2c1)c1ccco1
inactive: activation (% of control) [3] 104% | activation [5] 0.57%
active: activation (% of control) [1] 204% | activation (% of control) [2] 137% | activation [4] 11.9%

Oc1c(Cl)cc(Cl)c(Cl)c1Cc1c(O)c(Cl)cc(Cl)c1Cl
inactive: activation [15] 24.1% | activation [16] 3.71% | activation [17] 14.9% | inhibition [18] 15.6% | inhibition [25] 10.2% | inhibition [27] 11.5% | inhibition [28] 2.09%
active: inhibition [6] 46.3% | inhibition [7] 20.9% | inhibition [8] 41% | activation [19] 24.1% | inhibition [22] 88% | inhibition [23] 31.1% | inhibition [24] 47.1% | inhibition [11] 98.9% | inhibition [26] 11.6%
